Assay results: PubChem BioAssay AID624256 (NMMLSC, 2012)
Hit rate of the full screen: of about 360,000 compounds, about 3,700 (1%) were called active. Not shown: some 2% with an inconclusive outcome.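 Rule for the calls: active = normalized GFP-positive differentiation at or above the plate's own cutoff, the solvent-only control mean plus 3 SD; inconclusive = no clear call, values can overlap the other calls; inactive = the rest.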 For the sample, actives were picked, then their nearest neighbours and some compounds at random.

assay: induction of myeloid progenitor differentiation, primary screen, cell-based, flow cytometry, MLPCN library (AID 624256); settings: ER-HoxA9 myeloid progenitors, lysozyme-GFP differentiation, at 10 µM; GFP+ MAC1+ double positive: measured here: differentiation confirmed by MAC1 staining, stronger effect = higher value; normalized GFP-positive differentiation: stronger effect = higher value;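 for GFP+ MAC1+ double positive: cells exposed to compound for four days before flow analysis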;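 for normalized GFP-positive differentiation: cells exposed to compound for four days before flow analysis; 0% = DMSO wells and 100% = fulvestrant positive control at 5 µM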

| SMILES | GFP+ MAC1+ double positive [%] | outcome | normalized GFP-positive differentiation |
| --- | --- | --- | --- |
| CCOc1ccc(Cn2nnc(C(=O)Nc3ccc(OC)cc3OC)c2N)cc1 | 12.5 | – | 38% (active) |
| CC1(C(=O)NCc2ccccc2)CSCC(=O)N1CCCn1ccnc1 (stereo not given) | 4.4 | inactive | – |
| CCc1ccc(NC(=O)C(=O)NNC(=O)c2cccs2)cc1 | 1.8 | inactive | – |
| CC(C)(C)CC(=O)Nc1nc(C(N)Cc2ccc(C(F)(F)F)cc2)cs1 (stereo not given) | 0.2 | inactive | – |
| OC(c1cc(Cl)cc(Cl)c1)c1ncc(-c2ccccc2C(F)(F)F)[nH]1 (stereo not given) | 1.7 | inactive | – |
| CC(C)N(C(=O)[C@H]1C[C@H](CC(=O)NC(C)(C)C)C(=O)N2CCc3c([nH]c4ccc(Cl)cc34)[C@]12C)C(C)C | 1.5 | – | 8.17% (active) |
| Cc1ccc(C(=O)NNC(=O)c2ccncc2)cc1S(=O)(=O)N1CCCCC1 | 0.5 | inactive | – |
| Cc1ccc(S(=O)(=O)N(C)c2nc3ccccc3n3c(C(C)C)nnc23)cc1 | 2 | – | 94.1% (active) |
| CCOC(=O)C1=CC[C@@H](c2ccccc2)N(S(=O)(=O)c2ccc(C)cc2)[C@H]1c1ccc(CC)cc1 | 0.9 | inactive | – |
| Nc1cccc(-c2cncc(N3CCN(Cc4ccccn4)CC3)n2)c1 | 0.8 | inactive | – |
| COc1cccc(/C=C2\SC(=S)N(CCCC(=O)N3CCOCC3)C2=O)c1 | 2.7 | – | 19% (active) |
| Cc1cc2nc(-c3ccco3)c(Cc3cccc(F)c3)n2c(C)c1Br | 0.9 | inactive | – |
| COc1ccc(S(=O)(=O)N2CCOCC2)cc1C(=O)NC1CCCCC1 | 0.6 | inactive | – |
| COc1ccccc1N1CCN(C(=O)c2cc3c(-c4ccc(Cl)cc4)nn(C)c3s2)CC1 | 3.7 | inactive | – |
| O=C(NC1CCCCC1)n1c(=O)oc2cc(S(=O)(=O)N3CCCCC3)ccc21 | 8.3 | inactive | – |
| CC1CCN(C(=O)c2ccc(S(=O)(=O)Cc3cc(F)ccc3F)c([N+](=O)[O-])c2)CC1 | 1 | – | 43.9% (active) |
| Cn1c(Nc2ccc(F)cc2)nc2cc(-c3ccsc3)sc2c1=O | 0.7 | inactive | – |
| Cc1noc(C)c1COC(=O)c1cc2ccccc2cc1O | 1.2 | inactive | – |
| CC(C)CN1C(=O)CN(S(C)(=O)=O)CC1(C)C(=O)NCc1ccccc1 (stereo not given) | 1.1 | inactive | – |
| C[C@H](NC(=O)c1nc[nH]c1C(=O)NCC(=O)OC(C)(C)C)C(=O)OCc1ccccc1 | 0.8 | inactive | – |
| O=C(C(=O)N1CCN(c2ccccc2)CC1)c1ccc2c(c1)OCO2 | 1 | inactive | – |
| CC1Cc2ccccc2N1S(=O)(=O)c1cccc(C(=O)OCC(=O)N2CCOCC2)c1 (stereo not given) | 1 | inactive | – |
| COc1ccccc1CNC(=O)C1CCN(C(=O)[C@@H]2Cc3ccccc3CN2)CC1 | 4.9 | inactive | – |
| COc1cc(-c2noc(C3CCCN(S(=O)(=O)c4cccc(Cl)c4)C3)n2)cc(OC)c1OC (stereo not given) | 16.1 | – | 28.5% (active) |
| Cc1cc(C)cc(OCC(=O)NNC(=O)c2cc3ccccc3oc2=O)c1 | 0.7 | inactive | – |
| CCCCC[C@@H]1C=C(C(=O)OCC)[C@H](c2ccccc2)N1S(=O)(=O)c1ccc(C)cc1 | 0.5 | inactive | – |
| CC(=O)N1CCN(Cc2cc(=O)oc3cc(C)ccc23)CC1 | 1.6 | inactive | – |
| COC(=O)c1ccc(-c2noc(CN(Cc3ccccn3)CC3CCCO3)n2)cc1 (stereo not given) | 0.3 | inactive | – |

| SMILES | GFP+ MAC1+ double positive [%] | outcome | normalized GFP-positive differentiation |
| --- | --- | --- | --- |
| COc1ccc(C(C(=O)Nc2c(C)cccc2C)N2CCN(c3ccc(C)cc3)CC2)cc1 (stereo not given) | 2 | inactive | – |
| COc1ccccc1CNC(=O)C1CCN(S(C)(=O)=O)CC1 | 0.7 | inactive | – |
| CC(=O)N(CCCN(C)C)c1nc2ccc(C)cc2s1 | 0.6 | – | 33.5% (active) |
| CC(NC(=O)COC(=O)CCC(=O)c1ccc(Cl)cc1)c1ccccc1 (stereo not given) | 0.8 | inactive | – |
| COc1ccc(N2c3ccccc3CN(Cc3ccccc3)[C@@H](C)[C@H]2Cc2ccc(-c3ccccc3)cc2)cc1 | 3 | inactive | – |
| COc1ccc(CNC(=O)C2(CC3CC(c4ccccc4)=NO3)CCN(C(=O)c3cccc(O)c3)CC2)cc1 (stereo not given) | 1.8 | inactive | – |
| COc1ccc(CC(N)c2csc(NC(=O)NC(c3ccccc3)c3ccccc3)n2)cc1 (stereo not given) | 1.7 | inactive | – |
| O=C(Cc1ccccc1)Nc1ccc(C(=O)Nc2ccccc2C(=O)O)cc1 | 1.7 | inactive | – |
| O=C(NCc1cccnc1)c1cc(C2CCCN(C(=O)C3CCCCC3)C2)on1 (stereo not given) | 0.6 | inactive | – |
| CSc1ccc(CN2CCC2(C)C(=O)Nc2ccc(C)c(O)c2)cc1 (stereo not given) | 0.4 | inactive | – |
| CC1(C)OC(=O)C2=C(C[C@@H](C3CC3)O[C@H]2CCc2cccc(Cl)c2)O1 | 0.7 | inactive | – |
| Cc1ccc(S(=O)(=O)N2[C@@H](Cc3ccccc3)CO[C@H]2CC(=O)OCc2ccccc2)cc1 | 5.9 | inactive | – |
| N#CC1=C(N)Oc2c(sc3ccccc23)C1c1ccco1 (stereo not given) | 2.5 | – | 197% (active) |
| O=C(O)c1ccc(NN=CC2=C(N3CCOCC3)/C(=C/c3ccccc3)CC2)cc1 | 0.1 | inactive | – |
| Cc1ccc2nc(NC(=O)C3CSC4(C)CCC(=O)N34)sc2c1 (stereo not given) | 1.7 | inactive | – |
| CCc1nc2ccc(C(=O)Nc3cccc(OC)c3)cn2c1N(CCC(C)C)CCN(C)C | 1.2 | inactive | – |
| C=CCNc1nc(N)c([N+](=O)[O-])c(NC2CCCCC2)n1 | 1 | inactive | – |
| COc1ccc(N(CC(=O)N2CCCCCC2)S(=O)(=O)c2ccccc2)cc1 | 2.2 | inactive | – |
| COc1cccc(CNc2nc(NCc3cccs3)nc3ccsc23)c1 | 1.5 | inactive | – |
| O=C(NC1CCCC1)C1c2ccccc2OCC(=O)N1CC(F)(F)F (stereo not given) | 0.5 | inactive | – |
| NNC(=O)c1ccc(COCC(F)(F)C(F)F)cc1 | 0.4 | inactive | – |
| CC1CCCC(NC(=O)CN2CCN(Cc3ccc(Cl)cc3)C2=O)C1C (stereo not given) | 11.3 | – | 111% (active) |
| c1ccc(COc2nsnc2N2CCOCC2)cc1 | 2.7 | inactive | – |
| CCCNC(=O)C[C@@H]1CC[C@@H]2[C@H](COC[C@H](O)CN2C(=O)c2cc(Cl)cc(Cl)c2)O1 | 0.9 | inactive | – |
| CCOc1ccc(CCN2C(=O)C(=O)N([C@@H](CC(C)C)CN3CCC[C@H]3CN3C(=O)C(=O)NC[C@@H]3Cc3ccccc3)C[C@@H]2CC(C)C)cc1 | 1.6 | inactive | – |
| O=S1(=O)C[C@@H](N2CCN(CCO)CC2)[C@H](COCc2ccccc2)N1 | 0.9 | inactive | – |
| CC(=O)C1=C(C)NC(C)=C(C(C)=O)C1c1cn(-c2ccccc2)nc1-c1cccs1 | 0.7 | inactive | – |
